For experiment [1], the target named is T1, Inhibitor of nuclear factor kappa-B kinase subunit epsilon (Homo sapiens) (UniProt Q14164).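 Further: reported values are averaged percent inhibition figures against human IKKε.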
T1 sequence (whole entry): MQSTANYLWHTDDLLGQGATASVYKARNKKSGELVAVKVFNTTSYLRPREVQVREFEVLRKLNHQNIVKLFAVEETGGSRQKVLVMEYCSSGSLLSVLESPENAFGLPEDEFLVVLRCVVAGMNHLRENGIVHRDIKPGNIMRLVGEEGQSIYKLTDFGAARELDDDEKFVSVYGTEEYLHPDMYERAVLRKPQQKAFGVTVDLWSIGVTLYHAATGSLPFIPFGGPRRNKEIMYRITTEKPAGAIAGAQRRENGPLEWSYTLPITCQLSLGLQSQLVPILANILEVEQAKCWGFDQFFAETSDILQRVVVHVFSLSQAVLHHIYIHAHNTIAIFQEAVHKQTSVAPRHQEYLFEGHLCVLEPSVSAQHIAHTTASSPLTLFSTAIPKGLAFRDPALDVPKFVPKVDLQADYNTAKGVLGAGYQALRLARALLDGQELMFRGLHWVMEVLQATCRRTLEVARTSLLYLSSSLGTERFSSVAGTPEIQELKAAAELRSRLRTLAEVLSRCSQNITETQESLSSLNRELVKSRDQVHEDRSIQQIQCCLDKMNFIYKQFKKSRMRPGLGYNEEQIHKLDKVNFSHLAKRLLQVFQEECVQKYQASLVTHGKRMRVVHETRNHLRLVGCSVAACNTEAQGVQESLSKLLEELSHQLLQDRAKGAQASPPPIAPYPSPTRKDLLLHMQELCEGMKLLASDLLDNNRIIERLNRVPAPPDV
The conditions noted are these: at 1 µM.

Experiment [2] deals with T2, Serine/threonine-protein kinase Nek1 (Homo sapiens) (UniProt Q96PY6).
T2 sequence (whole entry): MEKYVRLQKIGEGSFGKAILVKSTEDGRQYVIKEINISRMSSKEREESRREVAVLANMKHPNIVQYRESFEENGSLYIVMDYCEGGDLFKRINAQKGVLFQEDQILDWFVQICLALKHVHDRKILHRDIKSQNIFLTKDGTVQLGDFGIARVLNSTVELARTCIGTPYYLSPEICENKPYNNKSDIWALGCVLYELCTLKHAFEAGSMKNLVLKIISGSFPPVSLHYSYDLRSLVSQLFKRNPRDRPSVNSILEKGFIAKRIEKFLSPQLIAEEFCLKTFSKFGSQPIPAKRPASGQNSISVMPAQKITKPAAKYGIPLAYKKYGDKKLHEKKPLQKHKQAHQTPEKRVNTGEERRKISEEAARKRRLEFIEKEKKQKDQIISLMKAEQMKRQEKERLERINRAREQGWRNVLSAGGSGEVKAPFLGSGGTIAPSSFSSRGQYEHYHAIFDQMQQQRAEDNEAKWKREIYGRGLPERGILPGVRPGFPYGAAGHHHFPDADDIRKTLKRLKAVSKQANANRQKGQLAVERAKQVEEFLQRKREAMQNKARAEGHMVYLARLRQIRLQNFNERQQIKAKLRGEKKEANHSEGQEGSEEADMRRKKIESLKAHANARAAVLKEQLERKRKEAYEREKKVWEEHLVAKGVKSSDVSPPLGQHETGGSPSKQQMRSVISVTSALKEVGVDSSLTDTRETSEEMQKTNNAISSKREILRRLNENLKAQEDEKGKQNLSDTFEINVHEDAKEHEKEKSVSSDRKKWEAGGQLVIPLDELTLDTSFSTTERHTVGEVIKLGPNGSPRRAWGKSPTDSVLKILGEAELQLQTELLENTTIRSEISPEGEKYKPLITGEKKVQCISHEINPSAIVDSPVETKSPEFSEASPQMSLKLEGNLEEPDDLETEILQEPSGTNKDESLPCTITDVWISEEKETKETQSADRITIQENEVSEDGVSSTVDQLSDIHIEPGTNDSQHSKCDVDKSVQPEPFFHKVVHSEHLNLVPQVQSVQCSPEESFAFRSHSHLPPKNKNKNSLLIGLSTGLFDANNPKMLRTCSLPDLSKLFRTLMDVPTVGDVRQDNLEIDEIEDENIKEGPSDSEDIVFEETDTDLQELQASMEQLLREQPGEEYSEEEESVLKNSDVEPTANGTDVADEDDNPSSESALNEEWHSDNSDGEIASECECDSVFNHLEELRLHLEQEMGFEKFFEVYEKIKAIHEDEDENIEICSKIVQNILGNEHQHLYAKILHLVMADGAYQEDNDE
The following applies: at 0.1 µM.

Experiment [3] has as its target T2, Serine/threonine-protein kinase Nek1 (Homo sapiens). The following applies: at 1 µM.
Experiment [4] addresses T3, Serine/threonine-protein kinase Nek2 (Homo sapiens) (UniProt P51955).
T3 sequence (whole entry): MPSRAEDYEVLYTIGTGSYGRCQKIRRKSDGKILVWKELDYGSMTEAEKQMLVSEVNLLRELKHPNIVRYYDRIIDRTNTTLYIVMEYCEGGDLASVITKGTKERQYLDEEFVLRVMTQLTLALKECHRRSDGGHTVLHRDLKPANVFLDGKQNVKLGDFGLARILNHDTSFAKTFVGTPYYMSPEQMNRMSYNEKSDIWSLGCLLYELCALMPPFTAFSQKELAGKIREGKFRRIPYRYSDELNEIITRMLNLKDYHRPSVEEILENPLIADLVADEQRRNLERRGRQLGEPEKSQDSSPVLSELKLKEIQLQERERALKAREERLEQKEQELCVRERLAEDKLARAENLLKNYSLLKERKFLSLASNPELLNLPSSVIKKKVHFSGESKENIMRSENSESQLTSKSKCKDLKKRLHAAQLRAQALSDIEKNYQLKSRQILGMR
The following applies: at 0.1 µM.

For experiment [5], the target named is T3, Serine/threonine-protein kinase Nek2 (Homo sapiens). The conditions noted are these: at 1 µM.
Experiment [6] has as its target Serine/threonine-protein kinase Nek6 (Homo sapiens) (UniProt Q9HC98). The conditions noted are these: at 0.1 µM.
For experiment [7] the target is unchanged. The following applies: at 1 µM.
The target of experiment [8] is Serine/threonine-protein kinase Nek7 (Homo sapiens) (UniProt Q8TDX7). The conditions noted are these: at 0.1 µM.
Serine/threonine-protein kinase Nek7 (Homo sapiens), sequence (Q8TDX7 whole entry, looked up): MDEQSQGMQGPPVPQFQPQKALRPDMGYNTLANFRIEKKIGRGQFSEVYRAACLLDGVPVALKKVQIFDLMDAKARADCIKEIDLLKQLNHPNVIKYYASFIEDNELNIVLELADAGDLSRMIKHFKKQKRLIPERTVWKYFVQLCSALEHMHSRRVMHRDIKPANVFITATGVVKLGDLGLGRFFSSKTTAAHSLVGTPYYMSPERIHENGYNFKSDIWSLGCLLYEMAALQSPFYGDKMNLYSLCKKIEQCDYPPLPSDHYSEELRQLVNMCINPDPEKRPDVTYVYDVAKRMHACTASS
The target is the same in experiment [9]. The following applies: at 1 µM.
Experiment [10] has as its target T4, Serine/threonine-protein kinase Nek9 (Homo sapiens) (UniProt Q8TD19).
T4 sequence (whole entry): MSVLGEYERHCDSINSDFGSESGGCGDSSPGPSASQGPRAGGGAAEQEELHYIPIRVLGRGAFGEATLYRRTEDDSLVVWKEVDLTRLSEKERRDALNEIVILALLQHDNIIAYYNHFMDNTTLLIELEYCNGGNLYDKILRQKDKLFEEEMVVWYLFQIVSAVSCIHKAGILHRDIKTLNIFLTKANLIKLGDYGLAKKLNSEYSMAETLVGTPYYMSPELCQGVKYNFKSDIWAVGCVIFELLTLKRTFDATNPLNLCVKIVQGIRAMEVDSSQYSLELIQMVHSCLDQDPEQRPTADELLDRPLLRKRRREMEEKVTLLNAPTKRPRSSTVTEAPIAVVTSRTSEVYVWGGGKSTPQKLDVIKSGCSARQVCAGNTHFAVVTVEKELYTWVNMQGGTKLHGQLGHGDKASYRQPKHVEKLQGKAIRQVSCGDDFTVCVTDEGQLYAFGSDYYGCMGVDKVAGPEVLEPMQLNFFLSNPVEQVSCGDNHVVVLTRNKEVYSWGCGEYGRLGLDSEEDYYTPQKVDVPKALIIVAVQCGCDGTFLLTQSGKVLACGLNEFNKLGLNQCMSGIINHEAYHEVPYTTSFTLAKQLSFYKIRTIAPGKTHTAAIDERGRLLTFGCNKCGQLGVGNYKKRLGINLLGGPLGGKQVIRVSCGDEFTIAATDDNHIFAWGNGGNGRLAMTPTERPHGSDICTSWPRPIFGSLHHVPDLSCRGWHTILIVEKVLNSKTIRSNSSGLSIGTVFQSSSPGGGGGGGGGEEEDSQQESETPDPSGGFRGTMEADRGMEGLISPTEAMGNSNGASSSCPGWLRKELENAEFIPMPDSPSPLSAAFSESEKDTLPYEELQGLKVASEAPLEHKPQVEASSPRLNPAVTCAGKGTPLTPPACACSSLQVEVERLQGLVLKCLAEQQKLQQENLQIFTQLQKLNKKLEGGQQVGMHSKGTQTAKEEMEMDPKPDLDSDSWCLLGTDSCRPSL
The following applies: at 0.1 µM.

The target in experiment [11] is T4, Serine/threonine-protein kinase Nek9 (Homo sapiens). The conditions noted are these: at 1 µM.
Experiment [12] deals with Serine/threonine-protein kinase PLK1 (Homo sapiens) (UniProt P53350). The following applies: at 0.1 µM.
Serine/threonine-protein kinase PLK1 (Homo sapiens), sequence (P53350 whole entry): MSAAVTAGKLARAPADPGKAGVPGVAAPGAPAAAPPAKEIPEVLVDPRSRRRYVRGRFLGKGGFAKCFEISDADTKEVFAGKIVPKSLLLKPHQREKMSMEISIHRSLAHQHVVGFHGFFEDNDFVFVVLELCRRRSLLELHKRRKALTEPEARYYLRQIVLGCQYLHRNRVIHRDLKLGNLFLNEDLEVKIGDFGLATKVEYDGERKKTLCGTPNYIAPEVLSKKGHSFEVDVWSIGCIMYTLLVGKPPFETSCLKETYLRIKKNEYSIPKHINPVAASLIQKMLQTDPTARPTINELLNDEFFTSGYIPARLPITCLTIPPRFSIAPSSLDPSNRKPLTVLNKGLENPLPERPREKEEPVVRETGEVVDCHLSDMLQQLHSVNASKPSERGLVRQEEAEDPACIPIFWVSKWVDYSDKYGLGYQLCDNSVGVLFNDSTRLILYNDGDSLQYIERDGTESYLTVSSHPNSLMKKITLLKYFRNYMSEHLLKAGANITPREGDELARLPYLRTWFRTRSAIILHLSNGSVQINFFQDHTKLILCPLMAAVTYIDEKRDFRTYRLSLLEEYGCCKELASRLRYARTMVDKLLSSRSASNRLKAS
Experiment [13] shares this target. The conditions noted are these: at 1 µM.
For experiment [14], the target named is T5, Dual specificity protein kinase TTK (Homo sapiens) (UniProt P33981).
T5 sequence (whole entry): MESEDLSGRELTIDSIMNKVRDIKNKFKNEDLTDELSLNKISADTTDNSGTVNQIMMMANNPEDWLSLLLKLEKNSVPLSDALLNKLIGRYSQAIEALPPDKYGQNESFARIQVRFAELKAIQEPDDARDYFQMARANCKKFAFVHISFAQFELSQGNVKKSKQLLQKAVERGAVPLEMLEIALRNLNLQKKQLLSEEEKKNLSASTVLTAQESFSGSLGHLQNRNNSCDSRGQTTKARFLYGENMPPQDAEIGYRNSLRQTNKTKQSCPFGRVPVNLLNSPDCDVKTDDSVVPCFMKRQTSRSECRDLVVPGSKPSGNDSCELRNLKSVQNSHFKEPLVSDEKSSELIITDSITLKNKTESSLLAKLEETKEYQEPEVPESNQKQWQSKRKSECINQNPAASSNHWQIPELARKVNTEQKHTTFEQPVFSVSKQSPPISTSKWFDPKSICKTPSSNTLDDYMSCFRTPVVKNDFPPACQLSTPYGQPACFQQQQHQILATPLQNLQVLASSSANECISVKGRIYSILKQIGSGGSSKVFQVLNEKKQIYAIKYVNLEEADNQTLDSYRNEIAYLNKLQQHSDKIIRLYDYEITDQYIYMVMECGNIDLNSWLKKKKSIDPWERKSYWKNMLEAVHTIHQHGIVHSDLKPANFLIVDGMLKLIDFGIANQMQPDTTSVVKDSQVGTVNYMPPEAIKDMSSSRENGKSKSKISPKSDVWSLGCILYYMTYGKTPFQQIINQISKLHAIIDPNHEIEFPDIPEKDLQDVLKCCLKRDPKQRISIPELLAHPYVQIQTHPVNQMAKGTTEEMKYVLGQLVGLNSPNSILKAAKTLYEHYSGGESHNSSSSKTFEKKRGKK
The conditions noted are these: at 0.1 µM.

Experiment [15] relates to T6, Receptor-type tyrosine-protein kinase FLT3 (Homo sapiens), P36888 [D835Y].
T6 sequence (whole entry): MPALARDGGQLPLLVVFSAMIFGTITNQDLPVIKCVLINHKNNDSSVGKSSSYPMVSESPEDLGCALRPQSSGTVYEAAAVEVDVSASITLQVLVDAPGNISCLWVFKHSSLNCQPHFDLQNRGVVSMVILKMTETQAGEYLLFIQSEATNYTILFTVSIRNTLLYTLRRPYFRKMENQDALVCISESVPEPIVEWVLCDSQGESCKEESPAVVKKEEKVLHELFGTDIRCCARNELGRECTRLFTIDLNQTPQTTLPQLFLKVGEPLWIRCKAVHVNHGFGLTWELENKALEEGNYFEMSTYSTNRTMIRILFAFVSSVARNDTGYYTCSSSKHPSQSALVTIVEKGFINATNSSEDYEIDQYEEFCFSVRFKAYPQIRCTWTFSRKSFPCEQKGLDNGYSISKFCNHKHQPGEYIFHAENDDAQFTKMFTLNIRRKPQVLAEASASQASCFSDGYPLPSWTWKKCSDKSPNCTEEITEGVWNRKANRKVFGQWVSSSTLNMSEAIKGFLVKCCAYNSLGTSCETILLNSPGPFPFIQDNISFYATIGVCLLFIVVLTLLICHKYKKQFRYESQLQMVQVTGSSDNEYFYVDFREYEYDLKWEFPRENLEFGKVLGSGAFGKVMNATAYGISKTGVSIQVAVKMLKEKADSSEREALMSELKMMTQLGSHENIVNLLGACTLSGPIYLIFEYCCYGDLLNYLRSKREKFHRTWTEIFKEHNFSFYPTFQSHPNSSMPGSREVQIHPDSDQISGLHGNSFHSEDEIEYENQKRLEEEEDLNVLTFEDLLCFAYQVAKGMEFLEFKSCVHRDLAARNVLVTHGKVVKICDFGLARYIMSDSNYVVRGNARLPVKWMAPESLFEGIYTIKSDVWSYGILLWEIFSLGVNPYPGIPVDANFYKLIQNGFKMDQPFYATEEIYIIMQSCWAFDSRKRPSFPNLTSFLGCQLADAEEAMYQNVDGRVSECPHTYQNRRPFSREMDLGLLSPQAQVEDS
The conditions noted are these: at 1 µM.

For experiment [16], the target named is Vascular endothelial growth factor receptor 3 (Homo sapiens) (UniProt P35916). The conditions noted are these: at 0.1 µM.
Vascular endothelial growth factor receptor 3 (Homo sapiens), sequence (P35916 whole entry): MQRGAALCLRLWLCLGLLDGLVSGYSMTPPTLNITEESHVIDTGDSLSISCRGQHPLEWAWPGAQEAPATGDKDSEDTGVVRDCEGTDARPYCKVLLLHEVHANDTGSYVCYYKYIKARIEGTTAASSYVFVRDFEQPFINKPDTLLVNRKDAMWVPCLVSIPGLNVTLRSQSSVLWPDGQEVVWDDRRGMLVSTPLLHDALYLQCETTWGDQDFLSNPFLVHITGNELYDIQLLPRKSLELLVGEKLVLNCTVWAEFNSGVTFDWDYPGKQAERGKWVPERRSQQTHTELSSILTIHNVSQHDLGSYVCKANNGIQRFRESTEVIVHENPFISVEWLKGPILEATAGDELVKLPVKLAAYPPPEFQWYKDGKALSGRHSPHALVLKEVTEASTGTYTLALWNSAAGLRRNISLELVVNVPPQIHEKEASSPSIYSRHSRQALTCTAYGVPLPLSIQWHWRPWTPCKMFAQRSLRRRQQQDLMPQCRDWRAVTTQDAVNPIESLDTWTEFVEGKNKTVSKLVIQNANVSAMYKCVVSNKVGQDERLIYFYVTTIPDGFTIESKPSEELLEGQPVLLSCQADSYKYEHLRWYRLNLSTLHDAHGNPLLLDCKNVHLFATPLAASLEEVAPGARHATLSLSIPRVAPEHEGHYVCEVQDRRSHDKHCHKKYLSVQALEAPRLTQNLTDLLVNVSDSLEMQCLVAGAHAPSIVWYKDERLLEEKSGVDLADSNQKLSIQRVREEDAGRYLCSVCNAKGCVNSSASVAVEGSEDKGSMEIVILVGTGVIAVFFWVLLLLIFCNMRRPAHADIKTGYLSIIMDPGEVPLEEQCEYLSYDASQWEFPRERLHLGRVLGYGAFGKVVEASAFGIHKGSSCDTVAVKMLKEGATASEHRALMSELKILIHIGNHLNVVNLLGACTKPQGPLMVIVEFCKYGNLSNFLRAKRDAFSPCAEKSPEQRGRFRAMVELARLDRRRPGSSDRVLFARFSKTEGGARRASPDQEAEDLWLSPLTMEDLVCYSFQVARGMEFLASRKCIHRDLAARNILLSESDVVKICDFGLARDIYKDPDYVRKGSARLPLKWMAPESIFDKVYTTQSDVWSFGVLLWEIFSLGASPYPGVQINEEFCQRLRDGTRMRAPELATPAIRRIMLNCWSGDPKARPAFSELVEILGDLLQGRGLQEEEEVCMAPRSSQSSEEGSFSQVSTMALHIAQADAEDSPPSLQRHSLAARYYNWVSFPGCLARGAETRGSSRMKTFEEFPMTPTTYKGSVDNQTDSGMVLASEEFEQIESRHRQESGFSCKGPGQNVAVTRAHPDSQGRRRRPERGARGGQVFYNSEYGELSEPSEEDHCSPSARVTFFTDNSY
For experiment [17] the target is unchanged. The conditions noted are these: at 1 µM.
For experiment [18], the target named is Macrophage colony-stimulating factor 1 receptor (Homo sapiens) (UniProt P07333). The following applies: at 0.1 µM.
Macrophage colony-stimulating factor 1 receptor (Homo sapiens), sequence (P07333 whole entry): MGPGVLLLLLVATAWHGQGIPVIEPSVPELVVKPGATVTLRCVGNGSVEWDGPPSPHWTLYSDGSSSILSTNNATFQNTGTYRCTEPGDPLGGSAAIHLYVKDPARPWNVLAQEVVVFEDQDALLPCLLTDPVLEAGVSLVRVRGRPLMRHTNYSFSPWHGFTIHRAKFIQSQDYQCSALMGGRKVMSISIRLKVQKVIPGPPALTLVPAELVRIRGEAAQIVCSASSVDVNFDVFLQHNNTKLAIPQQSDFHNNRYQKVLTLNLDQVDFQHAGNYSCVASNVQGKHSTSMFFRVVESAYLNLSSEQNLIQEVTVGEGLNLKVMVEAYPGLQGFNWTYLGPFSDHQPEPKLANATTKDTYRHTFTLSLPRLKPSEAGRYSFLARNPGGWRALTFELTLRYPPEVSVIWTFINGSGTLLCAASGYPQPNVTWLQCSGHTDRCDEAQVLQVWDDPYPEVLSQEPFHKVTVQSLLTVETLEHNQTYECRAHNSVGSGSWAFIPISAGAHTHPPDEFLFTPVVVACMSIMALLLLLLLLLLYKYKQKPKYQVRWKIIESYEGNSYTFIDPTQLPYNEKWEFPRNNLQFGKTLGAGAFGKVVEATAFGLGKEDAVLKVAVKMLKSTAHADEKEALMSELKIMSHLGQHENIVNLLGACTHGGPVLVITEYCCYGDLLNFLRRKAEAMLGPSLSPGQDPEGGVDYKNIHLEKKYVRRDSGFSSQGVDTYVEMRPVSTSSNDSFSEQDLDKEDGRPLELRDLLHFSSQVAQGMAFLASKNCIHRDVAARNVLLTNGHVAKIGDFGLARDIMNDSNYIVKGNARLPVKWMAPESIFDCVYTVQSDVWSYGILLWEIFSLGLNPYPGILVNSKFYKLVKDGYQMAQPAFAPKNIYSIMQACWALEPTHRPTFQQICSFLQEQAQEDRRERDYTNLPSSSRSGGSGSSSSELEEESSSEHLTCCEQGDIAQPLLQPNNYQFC
Experiment [19] has the same target. The following applies: at 1 µM.
For experiment [20], the target named is Tyrosine-protein kinase Fyn (Homo sapiens) (UniProt P06241). The following applies: at 0.1 µM.
Tyrosine-protein kinase Fyn (Homo sapiens), sequence (P06241 2-537 limits assumed): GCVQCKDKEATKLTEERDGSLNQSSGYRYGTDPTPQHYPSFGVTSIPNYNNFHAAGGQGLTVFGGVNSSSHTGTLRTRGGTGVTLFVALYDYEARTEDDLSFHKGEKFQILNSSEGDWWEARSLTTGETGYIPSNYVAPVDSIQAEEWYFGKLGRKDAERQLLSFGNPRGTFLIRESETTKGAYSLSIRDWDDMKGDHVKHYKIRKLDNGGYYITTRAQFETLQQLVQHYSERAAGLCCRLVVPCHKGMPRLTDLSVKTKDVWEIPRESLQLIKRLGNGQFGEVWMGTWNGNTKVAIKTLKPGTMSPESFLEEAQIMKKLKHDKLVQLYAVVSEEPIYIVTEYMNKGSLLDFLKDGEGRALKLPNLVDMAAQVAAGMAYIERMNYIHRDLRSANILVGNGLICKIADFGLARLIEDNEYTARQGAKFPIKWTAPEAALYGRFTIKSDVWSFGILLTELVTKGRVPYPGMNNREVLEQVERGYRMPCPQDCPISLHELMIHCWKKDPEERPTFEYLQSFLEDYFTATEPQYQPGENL

Serine/threonine-protein kinase Nek6 (Homo sapiens), sequence (Q9HC98 whole entry): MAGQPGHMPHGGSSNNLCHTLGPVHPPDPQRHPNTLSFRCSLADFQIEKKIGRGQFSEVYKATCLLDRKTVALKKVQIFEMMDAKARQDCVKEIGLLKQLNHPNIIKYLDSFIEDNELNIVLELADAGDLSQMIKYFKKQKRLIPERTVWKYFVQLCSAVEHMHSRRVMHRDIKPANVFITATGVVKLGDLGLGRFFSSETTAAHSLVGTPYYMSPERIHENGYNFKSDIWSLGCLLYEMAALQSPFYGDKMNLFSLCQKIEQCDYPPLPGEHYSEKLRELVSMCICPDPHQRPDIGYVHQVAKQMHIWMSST

As usually defined, the inhibition is the change of the read-out against control, counted positive when it falls. Consider `CCS(=O)(=O)c1ccc(OC)c(Nc2nccc(N(C)c3ccc4c(C)n[nH]c4c3)n2)c1`, for which the inhibition in experiment [1] came to 6.37%; in experiment [2], 2.52%; in [3], 2.74%; in [4], 5.67%; in experiment [5], 3.85%; in [6] it was 2.07%. For the same compound, the inhibition in experiment [7] is 0.72%; in experiment [8], 2.57%; in experiment [9], 5.28%; in experiment [10], 3.29%; in experiment [11] it was 6.15%; in experiment [12] it was 4.22%. In addition, the inhibition was 8.94% in experiment [13]; 10.8% in [14]; -5.27% in [15]; 94.8% in [16]; 104% in [17]; 5.72% in experiment [18]. For the same compound, the inhibition came to 32.2% in [19] and 39% in experiment [20].
